Experimental data from PubChem BioAssay (NCI).
This is part of a sample that, as a whole, favours compounds with a hit. Of some 83,000 tested, about 20% had one in any assay.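 Cells were grown in 96-well plates and exposed to the test compound at a single concentration for 48 hours; results are reported as percent growth, with values below 10 considered active.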 Active and inactive are the calls of the source.

Columns and labels:
Assay in all cases: NCI-60 one-dose screen, 48 h (100 = growth as untreated, 0 = no growth, -100 = all killed)
Conditions in all cases: 10 µM unless noted
MOLT-4 leukemia = system: MOLT-4 leukemia
SR leukemia = system: SR leukemia
RPMI-8226 leukemia = system: RPMI-8226 leukemia
OVCAR-8 ovarian = system: OVCAR-8 ovarian
OVCAR-5 ovarian = system: OVCAR-5 ovarian
OVCAR-4 ovarian = system: OVCAR-4 ovarian
SK-OV-3 ovarian = system: SK-OV-3 ovarian
IGROV1 ovarian = system: IGROV1 ovarian
OVCAR-3 ovarian = system: OVCAR-3 ovarian
HS 578T breast = system: HS 578T breast
NCI/ADR-RES ovarian = system: NCI/ADR-RES ovarian
T-47D breast = system: T-47D breast
BT-549 breast = system: BT-549 breast
MDA-MB-435 melanoma = system: MDA-MB-435 melanoma
SW-620 colon = system: SW-620 colon
MCF7 breast = system: MCF7 breast
HCT-116 colon = system: HCT-116 colon
HCC-2998 colon = system: HCC-2998 colon
KM12 colon = system: KM12 colon

Measured: growth

Nc1cc2nc3ccccc3nc2cc1N
inactive: MOLT-4 leukemia 91.1% | SR leukemia 82.4% | RPMI-8226 leukemia 80% | OVCAR-8 ovarian 83% | OVCAR-5 ovarian 99.9% | OVCAR-4 ovarian 84% | SK-OV-3 ovarian 82.3% | IGROV1 ovarian 96% | OVCAR-3 ovarian 92.1% | HS 578T breast 76.8% | NCI/ADR-RES ovarian 94.8% | T-47D breast 52.7% | BT-549 breast 94% | MDA-MB-435 melanoma 109% | SW-620 colon 98% | MCF7 breast 23.5% | HCT-116 colon 74.9% | HCC-2998 colon 96.8% | KM12 colon 91.6%

O=C1NC(=O)C(=Cc2cn(CCCCCCn3c4ccccc4c(=O)c4ccccc43)c3ccccc23)C(=O)N1
inactive: MOLT-4 leukemia 63.2% | SR leukemia 93.5% | RPMI-8226 leukemia 76.2% | OVCAR-8 ovarian 91.8% | OVCAR-5 ovarian 22.6% | OVCAR-4 ovarian 85.8% | SK-OV-3 ovarian 77.5% | IGROV1 ovarian 79.2% | OVCAR-3 ovarian 99.2% | HS 578T breast 103% | NCI/ADR-RES ovarian 83.9% | T-47D breast 60.6% | BT-549 breast 94.3% | MDA-MB-435 melanoma 102% | SW-620 colon 93.8% | MCF7 breast 71.6% | HCT-116 colon 70.2% | HCC-2998 colon 96.8% | KM12 colon 95.8%

Clc1ccc(CO/N=C(\Cn2ccnc2)c2ccc(Cl)cc2Cl)c(Cl)c1
active: MOLT-4 leukemia -4.84% | SR leukemia -13.7% | RPMI-8226 leukemia -3.32% | OVCAR-8 ovarian 9.94% | IGROV1 ovarian 6.54% | OVCAR-3 ovarian -60.1% | HS 578T breast -4.93% | NCI/ADR-RES ovarian -12.2% | BT-549 breast -44% | MDA-MB-435 melanoma -13.2% | SW-620 colon 8.71% | MCF7 breast 0.337% | HCT-116 colon -79.3% | HCC-2998 colon 3.92% | KM12 colon -1.07%
inactive: OVCAR-5 ovarian 15.8% | OVCAR-4 ovarian 20.7% | SK-OV-3 ovarian 101% | T-47D breast 101%

COc1cc(/C=C/[N+](=O)[O-])cc(OC)c1
inactive: OVCAR-8 ovarian 13.8% | OVCAR-5 ovarian 13.8% | OVCAR-4 ovarian 47.6% | SK-OV-3 ovarian 71.7% | HS 578T breast 40.9% | NCI/ADR-RES ovarian 11.3%
active: MOLT-4 leukemia 7.52% | SR leukemia -12.3% | RPMI-8226 leukemia -24.1% | IGROV1 ovarian 9.88% | OVCAR-3 ovarian -30.3% | T-47D breast -1.67% | BT-549 breast -49.7% | MDA-MB-435 melanoma -46.4% | SW-620 colon -10.5% | MCF7 breast -59.1% | HCT-116 colon -68.3% | HCC-2998 colon -79.7% | KM12 colon -23.7%

CN[C@@]1(c2ccccc2Cl)CCCC[C@@H]1NCC1CCCO1 (some centres not stated)
inactive: MOLT-4 leukemia 111% | SR leukemia 95.2% | RPMI-8226 leukemia 104% | OVCAR-8 ovarian 102% | OVCAR-5 ovarian 97.4% | OVCAR-4 ovarian 93.8% | SK-OV-3 ovarian 111% | IGROV1 ovarian 102% | OVCAR-3 ovarian 116% | HS 578T breast 96.3% | NCI/ADR-RES ovarian 101% | T-47D breast 93% | BT-549 breast 102% | MDA-MB-435 melanoma 102% | SW-620 colon 102% | MCF7 breast 98.6% | HCT-116 colon 105% | HCC-2998 colon 101% | KM12 colon 108%

O=NNc1ccccn1
inactive: MOLT-4 leukemia 67.9% | SR leukemia 66.7% | RPMI-8226 leukemia 102% | OVCAR-8 ovarian 80.3% | OVCAR-5 ovarian 68% | OVCAR-4 ovarian 90.8% | SK-OV-3 ovarian 90% | IGROV1 ovarian 86.1% | OVCAR-3 ovarian 112% | HS 578T breast 89.7% | NCI/ADR-RES ovarian 75.1% | T-47D breast 97.3% | BT-549 breast 90% | MDA-MB-435 melanoma 111% | SW-620 colon 47.8% | MCF7 breast 71.4% | HCT-116 colon 44.4% | HCC-2998 colon 86.7% | KM12 colon 96.7%

CC(=O)O[C@H](C[C@H](C(C)C)N(C)C(=O)[C@@H](NC(=O)[C@H]1CCCCN1C)C(C)(C)C)c1nc(C(=O)N[C@@H](Cc2ccccc2)C[C@H](C)C(=O)O)cs1
active: MOLT-4 leukemia 6.26% | SR leukemia 2.59% | OVCAR-8 ovarian 8.74% | OVCAR-3 ovarian -14.6% | BT-549 breast -23.6% | MDA-MB-435 melanoma -47% | HCT-116 colon 0.775% | HCC-2998 colon 8.37% | KM12 colon 6.93%
inactive: RPMI-8226 leukemia 16.8% | OVCAR-5 ovarian 32% | OVCAR-4 ovarian 41.6% | SK-OV-3 ovarian 28.6% | IGROV1 ovarian 18.9% | HS 578T breast 16.7% | NCI/ADR-RES ovarian 12.3% | T-47D breast 45.6% | SW-620 colon 24.5% | MCF7 breast 16.4%

CC(=O)Nc1nc2c(s1)CC[C@@]1(C)C2=CC[C@H]2[C@@H]3CC[C@H](O)[C@@]3(C)CC[C@@H]21
active: MDA-MB-435 melanoma 5.93%
inactive: MOLT-4 leukemia 50.8% | SR leukemia 24.9% | RPMI-8226 leukemia 34.1% | OVCAR-8 ovarian 80% | OVCAR-5 ovarian 92.3% | OVCAR-4 ovarian 87.4% | SK-OV-3 ovarian 81.9% | IGROV1 ovarian 64.3% | OVCAR-3 ovarian 13.7% | HS 578T breast 60.5% | NCI/ADR-RES ovarian 45.5% | T-47D breast 82% | BT-549 breast 42.6% | SW-620 colon 44.8% | MCF7 breast 24.6% | HCT-116 colon 30.3% | HCC-2998 colon 96% | KM12 colon 49.4%

Cn1cc(-c2csc(-c3cn(CCCCN4CCCCC4)c4ccc(F)cc34)n2)c2cccnc21
active: MOLT-4 leukemia -62% | SR leukemia -44.9% | RPMI-8226 leukemia 1.18% | MDA-MB-435 melanoma -91.1% | SW-620 colon -69.9% | MCF7 breast -55.9%
inactive: OVCAR-8 ovarian 91.8% | OVCAR-5 ovarian 103% | OVCAR-4 ovarian 87% | SK-OV-3 ovarian 100% | IGROV1 ovarian 71.7% | OVCAR-3 ovarian 87.7% | HS 578T breast 67.9% | NCI/ADR-RES ovarian 81.7% | T-47D breast 81.5% | BT-549 breast 81.1% | HCT-116 colon 94.9% | HCC-2998 colon 96.5% | KM12 colon 82.5%

c1cnc2[nH]cc(-c3csc(-c4cn(CCCCN5CCCCC5)c5ccccc45)n3)c2c1
inactive: MOLT-4 leukemia 56.4% | RPMI-8226 leukemia 52.5% | OVCAR-8 ovarian 87.3% | OVCAR-5 ovarian 96.3% | OVCAR-4 ovarian 83.8% | SK-OV-3 ovarian 109% | IGROV1 ovarian 44.9% | OVCAR-3 ovarian 90.5% | HS 578T breast 84.3% | NCI/ADR-RES ovarian 89.8% | T-47D breast 79.4% | BT-549 breast 105% | MDA-MB-435 melanoma 80.5% | SW-620 colon 76.8% | MCF7 breast 58.9% | HCT-116 colon 81.8% | HCC-2998 colon 95.6% | KM12 colon 85.5%
active: SR leukemia -23.5%

C=CC1=C[C@@H]2[C@@H]3O[C@]4(CC[C@H](O4)[C@@H](C)C[C@@H](O)C3=O)C[C@H](O)C3=NCC[C@@]32CC1
active: MOLT-4 leukemia 0.671% | SR leukemia 2.4% | RPMI-8226 leukemia -15.9% | OVCAR-8 ovarian -12.3% | OVCAR-5 ovarian -24% | OVCAR-4 ovarian -38.8% | SK-OV-3 ovarian -4.99% | IGROV1 ovarian -28.4% | OVCAR-3 ovarian -30.7% | HS 578T breast -29.6% | NCI/ADR-RES ovarian -15.3% | T-47D breast -14.6% | BT-549 breast -31.9% | MDA-MB-435 melanoma -92.9% | SW-620 colon -11.3% | MCF7 breast -11.8% | HCT-116 colon -22.8% | HCC-2998 colon -81.2% | KM12 colon -33.4%

O=P(Oc1ccc(Cl)cc1)(N1CC1)N1CC1
inactive: MOLT-4 leukemia 84.8% | SR leukemia 77.8% | RPMI-8226 leukemia 88.6% | OVCAR-8 ovarian 89.3% | OVCAR-5 ovarian 117% | OVCAR-4 ovarian 97.3% | SK-OV-3 ovarian 104% | IGROV1 ovarian 89.1% | OVCAR-3 ovarian 109% | HS 578T breast 103% | NCI/ADR-RES ovarian 101% | T-47D breast 106% | BT-549 breast 92.8% | MDA-MB-435 melanoma 109% | SW-620 colon 89.3% | MCF7 breast 67.4% | HCT-116 colon 84% | HCC-2998 colon 88.5% | KM12 colon 110%

O=C(CC1(O)C(=O)Nc2ccccc21)c1ccc(C(=O)NCC2CCC3(CC2)OOC2(CCCCC2)OO3)cc1 (configuration not stated)
inactive: MOLT-4 leukemia 58.4% | SR leukemia 10.8% | RPMI-8226 leukemia 48.1% | OVCAR-8 ovarian 45.3% | OVCAR-5 ovarian 106% | OVCAR-4 ovarian 71.9% | SK-OV-3 ovarian 81.2% | IGROV1 ovarian 41% | OVCAR-3 ovarian 74.1% | HS 578T breast 91.9% | NCI/ADR-RES ovarian 86.9% | T-47D breast 31.8% | BT-549 breast 80.1% | MDA-MB-435 melanoma 81.6% | SW-620 colon 86.4% | MCF7 breast 62.9% | HCT-116 colon 65.9% | HCC-2998 colon 106% | KM12 colon 77.4%

COC(=O)[C@@H](C)C[C@H](Cc1cn(C)c2ccccc12)NC(=O)c1csc([C@@H](C[C@H](C(C)C)N(C)C(=O)[C@@H](NC(=O)[C@H]2CCCCN2C)C(C)C)OC(C)=O)n1
inactive: MOLT-4 leukemia 12.8% | SR leukemia 13.2% | RPMI-8226 leukemia 10.5% | OVCAR-8 ovarian 30.1% | OVCAR-5 ovarian 48.7% | OVCAR-4 ovarian 50.5% | SK-OV-3 ovarian 26.8% | IGROV1 ovarian 26.3% | HS 578T breast 22.7% | NCI/ADR-RES ovarian 20.7% | T-47D breast 67.7% | SW-620 colon 26.8% | MCF7 breast 17.8%
active: OVCAR-3 ovarian -11% | BT-549 breast -15.9% | MDA-MB-435 melanoma -41.5% | HCT-116 colon 6.08% | KM12 colon 9.11%

COc1cc2ncnc(Nc3ccc(F)c(Cl)c3)c2cc1OCC(=O)N1CCN(C)CC1
inactive: MOLT-4 leukemia 81.2% | SR leukemia 74.5% | RPMI-8226 leukemia 90.5% | OVCAR-8 ovarian 90% | OVCAR-5 ovarian 78.4% | OVCAR-4 ovarian 79.5% | SK-OV-3 ovarian 13.7% | IGROV1 ovarian 48.2% | OVCAR-3 ovarian 78.2% | HS 578T breast 93.4% | NCI/ADR-RES ovarian 86.7% | T-47D breast 70% | BT-549 breast 89.6% | MDA-MB-435 melanoma 102% | SW-620 colon 105% | MCF7 breast 80.4% | HCT-116 colon 91.3% | HCC-2998 colon 102% | KM12 colon 96.4%

CC12CCC=CC1CCC1C2CCC2(C)C(c3ccc(=O)oc3)CCC12O (configuration not stated)
active: MOLT-4 leukemia -16.7% | SR leukemia -4.41% | RPMI-8226 leukemia -14.1% | OVCAR-8 ovarian -51.4% | OVCAR-5 ovarian -80.4% | OVCAR-4 ovarian -52.8% | SK-OV-3 ovarian -11% | IGROV1 ovarian -12.3% | OVCAR-3 ovarian -74.5% | HS 578T breast -14.8% | NCI/ADR-RES ovarian -51.5% | T-47D breast -13.6% | BT-549 breast -65.2% | MDA-MB-435 melanoma -95.2% | SW-620 colon -36.7% | MCF7 breast -30.6% | HCT-116 colon -64.2% | KM12 colon -55.7%
